Among the data in PubChem BioAssay (NCATS) are Potency values, retold here.

Results filed as inconclusive are left out. Where a call stands in place of a potency, no number is given. The source made the active and inactive calls. Calls come from the whole dose curve; as a rule, active = well fitted cell-killing curve with a large enough effect; inconclusive = small, poorly fitted or top-dose-only effect, or effect the other way; inactive = flat fitted curve, though single readings scatter.
Potency is the fitted concentration of half-maximal effect.

This assay deals with CAOV3. The assay can be described thus: Primary qHTS to identify gynecologic anti-cancer compounds using libraries of approved drugs and bioactive compounds (AID 1345084). Note: nearly all actives have a fitted effect of over 55% in size. Conditions: Gynecologic cancer cell panel viability, ATPlite luminescence, 48 h; series mostly up to 57.5 µM. From the text:
National Center for Advancing Translational Sciences [NCATS] Assay Overview: Chemotherapeutic drug responses vary from cancer to cancer and from patient to patient. These variations could be caused by a number of factors including patient genomic background, tumor mutations, tumor heterogeneity, and aspects of drug treatment. Chemotherapeutic drug resistance is also a common issue and can lead to ineffective treatment and patient death. Here we have profiled the cell killing effects of thousands of compounds to characterize the responses in three gynecological cancers, identify cancer-selective compounds, and understand the diversity of responses to these compounds from pan-cancer suppressors to single cell line selective compounds. In this assay, we screened a 7,914 compound drug library that included approved drug and bioactive compounds in six ovarian, three cervical, and […] placental cancer cell lines using the ATPlite assay for cell viability. […] The cervical cancer cell lines included HeLa, Ca Ski, and C-33 A. The placental cancer cell lines included JEG-3. HEK 293T cells were used as the control cell line to determine the selectivity index. ATPlite is a luminescence based assay reliant on the conversion of a luciferase substrate to light in the presence of ATP. As a cytotoxic compound will suppress growth and decrease the number of cells, the concentration of ATP will decrease, and less light signal will be detected in the well.
Assay Protocol Summary: 1,000 cells in 4 uL of media were dispensed into white, solid bottom 1536-well plates using a Multidrop Combi (Thermo Scientific). The Assay plates were incubated for 16 hours at 37 C with 5% CO2 in assay plates, followed by the addition of 23 nL of DMSO or drug dissolved in DMSO. Each compound was assayed in five concentrations (0.092, 0.46, 2.3, 11.5, and 57.5 uM), using the automated Wako 1536 Pin Tool workstation and incubated at 37 C with 5% CO2 48 hours. 4 uL of ATPlite, the ATP monitoring reagent, was then added to the each well of the assay plates using the Multidrop Combi reagent dispenser followed by incubation for 15 minutes at room temperature. The resulting luminescence was measured using the ViewLux plate reader.
Background: Quantitative high-throughput screening tests each substance at several concentrations.
In the case of `C=C1CC[C@H](O)CC1=C/C=C1\CCC[C@]2(C)[C@@H]([C@H](C)/C=C/[C@H](C)C(C)C)CC[C@@H]12`, the Potency entry is “inactive”.
Next, `CN(C)CCCSc1ccccc1NC(=O)/C=C/c1ccccc1`: “inactive”; `O=C(O)Cc1cc(I)c(Oc2ccc(O)c(I)c2)c(I)c1`: “inactive”; `COc1ccc(C[C@H](C)NC[C@@H](O)c2ccc(O)c(NC=O)c2)cc1`: “inactive”.
Regarding `CC(=O)Nc1ccc(NC(=S)NC(=O)c2ccc(C(C)(C)C)cc2)cc1`, the Potency result is “inactive”.
Next, `O=C1c2ccccc2C(=O)c2c1ccc(O)c2O`: “inactive”.
For the molecule `CC(C)(C)c1ccc(CN2CCN(C(c3ccccc3)c3ccc(Cl)cc3)CC2)cc1` (configuration not stated), the Potency result is “inactive”.
Next, `CCN(CC)CCOCCOC(=O)C(CC)(CC)c1ccccc1`: “inactive”.
`CC1CC(OC(=O)C(O)c2ccccc2)CC(C)(C)C1` (configuration not stated): the Potency result was “inactive”.
Next, `C[C@]12CC[C@@H]3c4ccc(OC(=O)c5ccccc5)cc4CC[C@H]3[C@@H]1CC[C@@H]2O`: “inactive”.
Consider `CO[C@H]1C[C@@H]2CC[C@@H](C)[C@@](O)(O2)C(=O)C(=O)N2CCCC[C@H]2C(=O)O[C@H]([C@H](C)C[C@@H]2CC[C@@H](OC(=O)C(C)(CO)CO)[C@H](OC)C2)CC(=O)[C@H](C)/C=C(\C)[C@@H](O)[C@@H](OC)C(=O)[C@H](C)C[C@H](C)/C=C/C=C/C=C/1C`, for which the Potency entry was “inactive”.
Take `Nc1ccc(N=Nc2ccccc2)c(N)n1`: the Potency entry is “inactive”.
On to `C[C@H]1O[C@@H](O[C@H]2[C@@H](O)C[C@H](O[C@H]3[C@@H](O)C[C@H](O[C@H]4CC[C@@]5(C)[C@H](CC[C@@H]6[C@@H]5C[C@@H](O)[C@]5(C)[C@@H](C7=CC(=O)OC7)CC[C@]65O)C4)O[C@@H]3C)O[C@@H]2C)C[C@H](O)[C@@H]1O`, for which the Potency was 282 nM (active).
The result for `O=C(OCc1ccccc1)c1ccc(O)cc1` reads “inactive”; that for `C=C1[C@H](CO)[C@@H](O)C[C@@H]1n1cnc2c(=O)[nH]c(N)nc21`, “inactive”.
On to `O=C(O)CCC(=O)c1ccc(-c2ccccc2)cc1`, for which the Potency result was “inactive”.
For `C/C(=C\C(=O)OCCCCCCCCC(=O)O)C[C@@H]1OC[C@H](C[C@@H]2O[C@H]2[C@@H](C)[C@H](C)O)[C@@H](O)[C@H]1O`, the Potency result was “inactive”.
